# Measured values reported in PubChem BioAssay (NCATS).
# Values joined by “and” are separate entries in the source; they are usually repeats but may differ in a detail not shown here. Equal values may be shown once. Records with an inconclusive call do not appear. Where a call stands in place of a potency, no number is given. Unmarked numbers belong to inactive results. Active and inactive are the calls of the source. The call rests on the fitted dose curve; in most records, active means well fitted curve in the direction sought with a large enough effect; inconclusive means small, poorly fitted or top-dose-only effect, or another doubt; inactive means no such curve, though single readings can be large; an effect the other way counts as inactive or inconclusive.
# Experiments:
# [1] = molecular target: Lysine-specific demethylase 5B (Homo sapiens) (UniProt Q9UGL1); experiment: Optimization screen for KDM5B Histone Demethylases FDH coupled qHTS against the LOPAC library (AID 1347166)
# Chain of Lysine-specific demethylase 5B (Homo sapiens) (Q9UGL1 whole entry, looked up): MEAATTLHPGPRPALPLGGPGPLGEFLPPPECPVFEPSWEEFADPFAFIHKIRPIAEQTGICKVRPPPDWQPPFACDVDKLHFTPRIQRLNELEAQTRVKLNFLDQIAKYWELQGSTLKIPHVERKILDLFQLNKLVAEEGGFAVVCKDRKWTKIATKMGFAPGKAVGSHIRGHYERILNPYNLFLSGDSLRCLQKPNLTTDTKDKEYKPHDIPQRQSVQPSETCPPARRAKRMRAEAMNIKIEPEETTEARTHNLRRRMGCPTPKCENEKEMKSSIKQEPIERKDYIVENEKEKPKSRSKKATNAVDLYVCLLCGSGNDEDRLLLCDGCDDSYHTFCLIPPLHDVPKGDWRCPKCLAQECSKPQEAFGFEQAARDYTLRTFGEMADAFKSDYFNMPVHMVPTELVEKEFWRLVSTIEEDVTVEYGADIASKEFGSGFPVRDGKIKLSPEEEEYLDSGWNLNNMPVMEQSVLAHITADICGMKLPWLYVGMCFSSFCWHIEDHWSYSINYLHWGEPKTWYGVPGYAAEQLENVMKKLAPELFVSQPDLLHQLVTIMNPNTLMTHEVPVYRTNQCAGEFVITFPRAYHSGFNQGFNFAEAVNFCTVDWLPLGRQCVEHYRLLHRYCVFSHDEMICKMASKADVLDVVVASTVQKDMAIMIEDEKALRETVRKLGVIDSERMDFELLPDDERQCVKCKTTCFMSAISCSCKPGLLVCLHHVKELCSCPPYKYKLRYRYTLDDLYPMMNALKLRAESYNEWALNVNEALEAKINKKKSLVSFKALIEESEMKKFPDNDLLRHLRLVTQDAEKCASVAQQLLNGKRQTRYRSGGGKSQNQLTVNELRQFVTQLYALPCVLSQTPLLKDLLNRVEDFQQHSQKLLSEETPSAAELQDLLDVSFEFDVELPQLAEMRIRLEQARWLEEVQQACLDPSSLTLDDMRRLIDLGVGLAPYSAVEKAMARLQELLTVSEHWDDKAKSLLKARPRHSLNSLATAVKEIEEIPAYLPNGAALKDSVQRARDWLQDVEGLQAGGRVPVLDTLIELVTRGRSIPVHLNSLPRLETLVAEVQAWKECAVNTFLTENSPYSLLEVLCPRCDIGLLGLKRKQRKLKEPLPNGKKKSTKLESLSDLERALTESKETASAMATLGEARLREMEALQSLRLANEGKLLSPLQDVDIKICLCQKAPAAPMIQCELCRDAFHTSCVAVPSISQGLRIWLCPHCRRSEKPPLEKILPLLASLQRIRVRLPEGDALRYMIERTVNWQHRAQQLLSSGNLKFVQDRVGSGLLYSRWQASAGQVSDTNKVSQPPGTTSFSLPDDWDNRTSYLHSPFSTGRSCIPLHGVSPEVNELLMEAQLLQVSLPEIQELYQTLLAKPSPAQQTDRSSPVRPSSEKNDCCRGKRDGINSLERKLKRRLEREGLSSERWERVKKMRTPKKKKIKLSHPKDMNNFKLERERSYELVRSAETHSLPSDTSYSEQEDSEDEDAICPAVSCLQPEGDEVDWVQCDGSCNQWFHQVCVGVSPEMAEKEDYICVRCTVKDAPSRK
# Method in brief: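 KDM5BDeltaAP (200nM final) preincubated 10 min with compound, then 12.5uM H3K4Me3, 25uM a-ketoglutarate, ascorbate, Fe(II), NAD+ and FDH added; 50mM HEPES pH 7.5, 0.01% Tween-20. NADH fluorescence (340/450 nm) change over 30 min, room temperature.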
# [2] = system: Zika virus NS2B-NS3 protease (linked); experiment: 384 well plate NINDS AMC confirmatory qHTS for Zika virus inhibitors (AID 1347163); conditions: Recombinant NS2B-NS3 protease, Ac-VKTGKR-AMC fluorescence; further: potency means the concentration at half of the fitted maximal effect; nearly all actives have a fitted effect of over 50% in size
# Method in brief: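 Linked NS2B-NS3 protease (final 5 nM, 30 nM or 60 nM) was preincubated with compounds (final up to 1 mM) for ~15 minutes. Ac-VKTGKR-AMC substrate (final 30 microM) then reacted for 25 minutes at room temperature in the dark. Fluorescence (ex 355/em 460 nm) was normalized to no-enzyme and no-inhibitor controls.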
# [3] = system: Zika virus NS2B-NS3 protease (linked construct); experiment: 384 well plate NINDS Rhodamine confirmatory qHTS for Zika virus inhibitors (AID 1347164); conditions: rhodamine-110 peptide substrate fluorescence;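 further: fluorescence from protease cleavage of Ac-LKRR-rhodamine 110 substrate; potency means the concentration at half of the fitted maximal effect; nearly all actives have a fitted effect of over 65% in size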
# Method in brief: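 Fluorescence read at ex 485 nm/em 538 nm, 25 min after adding 10 microM Ac-LKRR-Rd substrate at room temperature in the dark; signal normalized to no-enzyme and no-inhibitor controls. Enzyme final 5, 30 or 60 nM; compounds, ~15 min preincubation.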
# [4] = Tertiary RLuc qRT-PCR qHTS assay for Zika virus inhibitors (AID 1347169); further: top concentration of the series differs between compounds; nearly all actives have a fitted effect of over 55% in size
# Method in brief: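 Luminescence read-out: live-cell Renilla luciferase substrate applied to infected Vero cells, signal measured after 1-1.5 hrs. Cells had received compound before ZIKV-RLuc (Cambodian strain, MOI 1-2) infection and were incubated 48-72 hrs at 37 degrees C.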
# [5] = Confirmatory screen NINDS Rhodamine qHTS for Zika virus inhibitors (AID 1347161); further: nearly all actives have a fitted effect of over 60% in size; further: potency means the concentration at half of the fitted maximal effect;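 on activity change, negative = inhibition: purified Zika NS2B-NS3 protease with linked NS2B cofactor domain and Rhodamine110 peptide substrate; series mostly up to about 110 µM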
# Method in brief: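 Rhodamine110-peptide cleavage (1.5 µM substrate) by 25 nM linked NS2B-NS3 enzyme at pH 8.0 (Tris, Tween 20), after 15 min RT preincubation with compounds; 15-min fluorescence change normalized to controls and Hill-fitted.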
# [6] = Vero cells viability qHTS for Zika virus inhibitors (AID 1347167)
# Method in brief: (§1)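 Compounds were tested in concentration series on cells grown in DMEM containing 4% FBS. After 24 to 48 hours, cellular ATP was measured by luminescence with CellTiter Glo.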
# [7] = HepG2 cells viability qHTS for Zika virus inhibitors (AID 1347168); further: potency means the concentration at half of the fitted maximal effect
# Method in brief: as §1
# [8] = OV-KATE Cancer Cell Toxicity qHTS against the NCATS CANVASS Library (AID 1347345)
# Source text: (§2) Natural products and their derivatives continue to be wellsprings of nascent therapeutic potential. However, many laboratories have limited resources for biological evaluation, leaving their previously isolated or synthesized compounds largely or completely untested. To address this issue, the Canvass library of natural products was assembled (https://tripod.nih.gov/canvass), in collaboration with academic and industry researchers, for quantitative high-throughput screening (qHTS) across a diverse set of cell-based and biochemical assays. The pure (>85% purity by liquid chromatography/mass spectrometry [LC/MS]) Canvass library of 346 natural products were submitted by 45 academic laboratories and companies around the world. […] The library was formatted into 1536-well plates and evaluated in 50 qHTS (in an 11-pnt concentration series) bioassays with broad scope of disease-relevant mechanisms. The resulting data set from 50 different assays was then systematically analyzed to identify overall trends and specific natural products with interesting biological activities. […]
# Cancer Cell Toxicity protocol for cell lines COV-362, OV-KATE, OV-SAHO, UWB1.289, UWB1.289-WTBRCA1, HEK-293, HPAF-II, Panc-1005, SW1088, or U-118MG. […] Luminescence signal was acquired via the ViewLux plate reader (PerkinElmer) using a clear filter, 2 second exposure and 2x binning settings.
# [9] = HPAF-II Cancer Cell Toxicity qHTS against the NCATS CANVASS Library (AID 1347346); further: series mostly up to about 38 µM; nearly all actives have a fitted effect of over 55% in size
# Source text: as §2
# Cancer Cell Toxicity protocol for cell lines COV-362, OV-KATE, OV-SAHO, UWB1.289, UWB1.289-WTBRCA1, HEK-293, HPAF-II, Panc-1005, SW1088, or U-118MG. […] 7.#Luminescence signal was acquired via the ViewLux plate reader (PerkinElmer) using a clear filter, 2 second exposure and 2x binning settings.
# [10] = UWB1.289 Cancer Cell Toxicity qHTS against the NCATS CANVASS Library (AID 1347347); further: series mostly up to about 38 µM; nearly all actives have a fitted effect of over 60% in size
# Method in brief: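 Toxicity is measured over 72 h of compound exposure at 37 degrees C under 5% CO2. Each well holds 1000 cells, pre-incubated for 4 hours before dosing across an 11-point range. CellTiter-Glo luminescence gives viability.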
compound,measurement,setting,value
COc1cc(C(O)CN)ccc1O (configuration not stated),outcome,[1],inactive
O=C(O)[C@@H]1CCN1,outcome,[1],inactive
Oc1ccc2c3c1O[C@H]1c4[nH]c5c(c4C[C@@]4(O)[C@@H](C2)N(CC2CC2)CC[C@]314)C[C@@]1(O)[C@H]2Cc3ccc(O)c4c3[C@@]1(CCN2CC1CC1)[C@H]5O4,outcome,[1],inactive
O=C(O)c1cc(Oc2ccc(C(F)(F)F)cc2Cl)ccc1[N+](=O)[O-],Potency,[2],562 µM (active)
same,Potency,[3],316 µM (active)
same,"activity change, negative = inhibition",[4],35.5% [at 1.74 µM]
CC[C@@H](C(N)=O)N1CCCC1=O,outcome,[1],inactive
CCCN1CCC[C@H](c2cccc(O)c2)C1,outcome,[1],inactive
CCCCc1ccc(C(=O)O)nc1,outcome,[1],inactive
Nc1c(Cl)c(Cl)c(Cl)c(Cl)c1Cl,Potency,[5],inactive
same,outcome,[4],inactive
CN[C@@H]1C[C@@H](c2ccc(Cl)c(Cl)c2)c2ccccc21,outcome,[1],inactive
O=[N+]([O-])c1c(Cl)c(Cl)cc(Cl)c1Cl,Potency,[5],inactive
same,"activity change, negative = inhibition",[4],77.7% [at 3.57 µM]
Clc1cnc(Oc2ccc(Oc3ncc(Cl)cc3Cl)cc2)c(Cl)c1,outcome,[1],inactive
CN1C2CCC1CC(OC(=O)c1cc(Cl)cc(Cl)c1)C2 (configuration not stated),outcome,[1],inactive
Cn1cnc(CCN)c1,outcome,[1],inactive
NCc1cc(=O)[nH]o1,outcome,[1],inactive
CN(C)[C@@H]1C(=O)C(C(N)=O)=C(O)[C@@]2(O)C(=O)C3=C(O)c4c(O)cccc4[C@@](C)(O)[C@H]3[C@H](O)[C@@H]12,Potency,[5],19.7 µM (active) and 7.82 µM (active)
same,Potency,[2],158 µM (active) and 8.91 µM (active)
same,Potency,[3],50.1 µM (active) and 2.51 µM (active)
same,Potency,[6],inactive
same,Potency,[7],inactive
same,outcome,[4],inactive
c1ccc(CCCN2CCN(CCOC(c3ccccc3)c3ccccc3)CC2)cc1,outcome,[1],inactive
CC[C@@]1(O)C(=O)OCc2c1cc1n(c2=O)Cc2cc3ccccc3nc2-1,outcome,[1],inactive
O=C1C(I)=CC(=C(c2cc(I)c(O)c(I)c2)c2ccccc2C(=O)O)C=C1I,Potency,[5],2.51 µM (active)
same,Potency,[2],50.1 µM (active)
same,Potency,[3],8.91 µM (active)
same,"activity change, negative = inhibition",[4],34.1% [at 1.74 µM]
CC(=O)N(C)c1cccc(-c2ccnc3c(C(=O)c4cccs4)cnn23)c1,Potency,[5],inactive
same,Potency,[6],inactive
same,Potency,[7],inactive
NC(CP(=O)(O)O)C(=O)O (configuration not stated),outcome,[1],inactive
CC1=C(O)C(=O)C=C2C1=CC=C1[C@@]2(C)CC[C@@]2(C)[C@@H]3C[C@](C)(C(=O)O)CC[C@]3(C)CC[C@]12C,Potency,[5],5.53 µM (active) and 2.77 µM (active)
same,Potency,[2],79.4 µM (active)
same,Potency,[3],28.2 µM (active)
same,Potency,[7],18.5 µM (active) and 7.37 µM (active)
CC(C)Oc1cccnc1N(C)C1CCN(Cc2ccccc2)CC1,Potency,[5],inactive
same,Potency,[6],inactive
same,Potency,[7],inactive
same,outcome,[4],inactive
Cc1c(C(=O)c2cccc3ccccc23)c2cccc3c2n1[C@H](CN1CCOCC1)CO3,outcome,[1],inactive
NC1CC1c1ccccc1 (configuration not stated),outcome,[1],inactive
C#CCOC(=O)C1=CCCN(C)C1,outcome,[1],inactive
CS(=N)(=O)CC[C@H](N)C(=O)O (some centres not stated),outcome,[1],inactive
COC(=O)[C@@H](N)CCCN=C(N)N[N+](=O)[O-],outcome,[1],inactive
O=C(N[C@H]1CN2CCC1CC2)c1ccc(Cl)cc1,outcome,[1],inactive
C=CCN1CC[C@]23CCCCC2[C@H]1Cc1ccc(O)cc13 (some centres not stated),Potency,[6],inactive
same,Potency,[7],inactive
same,outcome,[4],inactive
NCCc1c[nH]c2ccccc12,outcome,[8],inactive
same,outcome,[9],inactive
same,outcome,[10],inactive
NCCc1c[nH]c2ccc(O)cc12,outcome,[8],inactive
same,outcome,[9],inactive
same,outcome,[10],inactive
